From the supplement of paper PMC7057948, “A genome-wide approach for identification and characterisation of metabolite-inducible systems” (Nature Communications, 2020)

Test system: PhhR/P_H16_RS18365 L-phenylalanine biosensor (pEH137)
Assay: relative induction of RFP reporter vs primary effector; higher = stronger activation
Settings: inducer concentration 5 mM; 6 h; Cupriavidus necator H16; minimal medium + 0.4% gluconate
Procedure: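 Orthogonality screen of 21 primary inducers against 21 transcription factor/inducible promoter–mRFP biosensors in C. necator H16 in minimal medium, robotic 96-well format, 5 mM inducer, 30 °C. OD-normalised RFP fluorescence was read 6 h later and expressed as relative induction (%) = 100 × (FL compound − FL uninduced)/(FL primary inducer − FL uninduced); mean of n=4. Cognate pairs (100% by definition) omitted.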

Row | Compound | relative induction of RFP reporter [%]
1 | O=C(O)c1ccc(O)c(O)c1 [3,4-dihydroxybenzoate] | -0.638
2 | O=C(O)C(=O)c1ccccc1 [phenylglyoxylate] | -0.366
3 | O=C(O)C1CCCCC1 [cyclohexane-1-carboxylate] | -0.0509
4 | O=C(O)CS(=O)(=O)O [sulfonatoacetate] | -0.174
5 | CC(=O)C(C)O (configuration not stated) [acetoin] | -0.273
6 | O=CO [formate] | -0.0153
7 | NCCC(=O)O [β-alanine] | -0.6
8 | O=C(O)c1ccccc1O [salicylate] | -0.155
9 | Nc1ccccc1C(=O)C[C@H](N)C(=O)O [L-kynurenine] | -0.316
10 | N[C@@H](Cc1ccc(O)cc1)C(=O)O [L-tyrosine] | -0.541
11 | C=C(CC(=O)O)C(=O)O [itaconate] | -0.415
12 | OC1OC[C@H](O)[C@H](O)[C@H]1O (mixture of isomers) [L-arabinose] | -0.00622
13 | O=C(O)C(O)C(O)C(=O)O (configuration not stated) [tartrate] | 0.258
14 | O=C(O)c1ccccc1 [benzoate] | -0.383
15 | O=c1[nH]c(=O)c2nc[nH]c2[nH]1 [xanthine] | -0.134
16 | C=CC(=O)O [acrylate] | -0.318
17 | O=C(O)CCO [3-hydroxypropanoate] | -0.273
